# According to PubChem BioAssay AID2029 (NMMLSC, 2009):
# “And” between values parts separate entries of the source, which are not always exact repeats. Identical values can stand only once. In all, about 320,000 compounds went through this assay and about 210 (0.066%) were called active. The entries come from a sample that favours actives as a whole. A number with no mark means an inactive call.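 The calls were made as follows: active = GFP response relative to DMSO above a set limit, near the screen mean plus 3 SD (cut at about 150% in these data); inconclusive = Fewer than 70 cells measured for a yeast strain; inactive = the rest.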
# Assay: TOR pathway RTG branch CIT2 reporter changes – S. cerevisiae, GFP fusion, multiplex flow cytometry, MLPCN library, primary screen (AID 2029);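 also: ratio of well median GFP fluorescence to mean of DMSO wells on the plate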
# Settings: S. cerevisiae CIT2-GFP strain, 3 h, at 10 µM, stronger effect = higher value, 100 means same as DMSO wells
row,Compound,GFP response vs DMSO
1,Cc1ccccc1NC(=O)N1CCCC1C(=O)NCc1ccccc1 (stereo unspecified),113%
2,Cc1nc(-c2ccc(F)cc2)c(CC(=O)Nc2cc(S(=O)(=O)N3CCCCC3)ccc2C)s1,99.9%
3,O=C(COC(=O)Cn1cnc2ccccc2c1=O)NCC12CC3CC(CC(C3)C1)C2,101%
4,CC(=O)N1CC2(C)CN(C(C)=O)CC(C)(C1)C2=O,107%
5,C/C(CCC(=O)OC[C@H]1O[C@H](C#Cc2ccccc2)C=C[C@@H]1Oc1ccc(C)cc1)=N\OC[C@@H](O)[C@H]1O[C@@H]2OC(C)(C)O[C@@H]2[C@H]1O,109%
6,NC(=O)c1ncc(C(F)(F)F)cc1Oc1ccc(F)cc1,99.4%
7,CCn1c(/C=C/Nc2ccccc2)[n+](CC)c2ccc(C(=O)OCC(F)(F)F)cc21,97.8%
8,NC(=O)NC(=O)C(OC(=O)CCNS(=O)(=O)c1ccccc1)c1ccccc1 (stereo unspecified),115%
9,CCC(C)(C)NC(=O)CN(C(=O)CCC(=O)Nc1nccs1)c1ccc2c(c1)OCO2,109%
10,O=C(CSc1ccc(C(F)(F)F)cc1[N+](=O)[O-])NCCOc1ccccc1,108%
11,CCc1n[nH]c(=S)n1/N=C/c1c[nH]c2ccc(Br)cc12,106%
12,CCN(CC(=O)Nc1cc(Cl)ccc1C)C(=O)Cn1c(=O)cnc2ccccc21,110%
13,O=C(Nc1ccc(-c2cscn2)cc1)C1CCCN(Cc2ccc(CO)o2)C1 (stereo unspecified),97.5%
14,COc1cccc(NC(=O)CN(C)C(=O)c2cc(C3CC3)nn2-c2ccccc2)c1,106%
15,CCc1ccc(S(=O)(=O)N/N=C\c2ccc([N+](=O)[O-])o2)cc1,91.7%
16,O=c1/c(=C/c2ccc(CNS(=O)(=O)c3ccccc3)o2)sc2n1CCN=2,107%
17,O=S(=O)(c1ccc(Br)cc1)N1CCC(c2nc3ccccc3[nH]2)CC1,111%
18,Cc1ccc(S(=O)(=O)c2nnn3c2nc(N2CCN(c4ccccn4)CC2)c2ccccc23)cc1,94.5%
19,CCOC(=O)/C=c1\s/c(=C\c2ccc(C#N)cc2)c(=O)n1CC(=O)Nc1cccc(C)c1C,97.6%
20,Nc1ccc(OCC(O)C[n+]2ccc(CCS(=O)(=O)[O-])cc2)cc1 (stereo unspecified),90%
21,CCOCCc1nn2c(=O)cc(CSCC(=O)Nc3cccc(C)c3C)nc2s1,96.3%
22,C#CCN(N(C)c1ncc(C(F)(F)F)cc1Cl)S(=O)(=O)c1ccc2ccccc2c1,101%
23,CC(C)c1ccc2c(c1)c(SC(C)(C)C)c(CC(C)(C)C(=O)O)n2Cc1ccc(Cl)cc1,112% and 88.8%

row,Compound,GFP response vs DMSO
1,CCOc1ccc(NS(=O)(=O)c2ccc(C)c(C(N)=O)c2)cc1,94%
2,O=C(c1ccc2ccccc2n1)N1CCN(c2ccccc2Cl)CC1,94.9%
3,COc1ccc(-c2cc(=O)oc3cc(OCC(=O)N[C@@H](Cc4c[nH]c5ccccc45)C(=O)O)ccc23)cc1,110%
4,CC1CCN(C(=S)c2cccc([N+](=O)[O-])c2)CC1,102%
5,CCCc1nn(C)c2c(=O)[nH]c(-c3cc(S(N)(=O)=O)ccc3OCC)nc12,96%
6,Oc1cccc2ccc(/C=C/c3ccc(Br)s3)nc12,98.5%
7,O=C(NCC(=O)N1CCCCCCC1)c1ccccc1Cl,106%
8,Cc1cc(C)cc(NS(=O)(=O)c2ccc(Oc3ncc(C(F)(F)F)cc3Cl)cc2)c1,99.4%
9,Cn1ccc(NC(=O)Nc2ccc(Cl)cc2)n1,95.9%
10,CC(C)NC(=O)C(c1ccc(F)cc1)N(C(=O)CCC(=O)Nc1ccccn1)c1ccccc1F (stereo unspecified),88.4%
11,Cc1cc(C)cc(NC(=O)C2CCCN(S(=O)(=O)c3ccc4[nH]c(=O)ccc4c3)C2)c1 (stereo unspecified),98.8%
12,CCn1c(/C=C/c2ccc([N+](=O)[O-])o2)nc2ccccc2c1=O,210% (active)
13,CCOc1ccc(OCC)c(NC(=O)CSc2nnc(Cn3cnc4ccccc43)n2C)c1,99%
14,CCCCOc1ccc(C(=O)NCC(=O)OCC(=O)c2c(N)n(C)c(=O)n(C)c2=O)cc1,92.4%
15,COCCCNC(=O)[C@H]1N2C(=O)c3ccccc3C2SC1(C)C (stereo partly specified),112%
16,C[n+]1ccc(/C=C/c2c[nH]c3ccccc23)cc1,274% (active)
17,COc1ccc(NC(=O)CN(C)C(=O)c2n[nH]c3ccccc23)cc1,101%
18,O=C(NCC1CCCO1)c1ccccc1-c1nc(-c2ccccc2Cl)no1 (stereo unspecified),77%
19,CCn1c(=O)c([N+](=O)[O-])c(NCc2ccc3c(c2)OCO3)c2ccccc21,88.2%
20,COc1ccc(S(=O)(=O)NCCOc2ccccc2)cc1F,94.3%
21,CC(OC(=O)CNC(=O)c1ccco1)C(=O)Nc1ccc(Cl)cn1 (stereo unspecified),98.1%
22,Cc1cc(NC(=O)/C=C/C(=O)N(CC(=O)NC2CCCC2)c2ccc(F)cc2)no1,96.7%
23,O=C(N/N=C/c1c[nH]c2ccccc12)c1ccccc1O,80.8%

row,Compound,GFP response vs DMSO
1,CC1(C)CC(CNCCC(c2ccc(F)cc2)c2ccco2)CCO1 (stereo unspecified),109%
2,O=C(NC(=S)NC1CCS(=O)(=O)C1)c1cccc([N+](=O)[O-])c1 (stereo unspecified),155% (active)
3,CSCCC(NS(=O)(=O)c1ccc(C)cc1)C(=O)N1CCCC1 (stereo unspecified),90.1%
4,CCOc1cccc(-c2nnc(SCC(=O)NC3CC3)n2C)c1,98.9%
5,CC(Oc1ccc(Cl)cc1)c1ccnn1S(C)(=O)=O (stereo unspecified),88.9%
6,Cc1ccc(CNC(=O)C(=O)c2cn(CC(=O)N3CCCC3)c3ccccc23)cc1,104%
7,O=C(NNc1cc(Cl)ccc1Cl)c1cccnc1Cl,107%
8,CCOC(=O)CSc1nc(N2CCOCC2)c2c(c1C#N)CC(C(C)C)OC2 (stereo unspecified),104%
9,CC(C)=CCN1CCN(CCCc2ccccc2)CC1CCO (stereo unspecified),105%
10,O=C(c1ccc(F)cc1)c1cn(Cc2ccc(F)cc2)c2cc3c(cc2c1=O)OCCO3,97%
11,CC1=C2C(=O)OC(c3ccoc3)C2(C)CCC1 (stereo unspecified),103%
12,Cc1cccc(CSc2ccc(-c3cccs3)nn2)c1,87.4%
13,Cc1noc(NS(=O)(=O)c2ccc(N3CC(O)=C(c4ccccc4)C3=N)cc2)c1C,103%
14,Cc1c(NC(=O)CSCc2ccccc2)cccc1C(=O)O,106%
15,CCSC1=NCCN1S(=O)(=O)c1ccc(F)cc1,151% (active)
16,CCCCNC(=O)N(O)C1N(/N=C/c2ccc(N(C)C)cc2)C(=S)SC1(C)C (stereo unspecified),105%
17,Cc1cc(N=Nc2ccc3ccccc3c2)ccc1O,97.3%
18,CO[C@H]1[C@@H]2C=CO[C@@H](O[C@H]3O[C@@H](CO)[C@H](O)[C@@H](O)[C@@H]3O)[C@@H]2[C@@]2(CO)O[C@@H]12,109%
19,Cc1ccc(C(=O)Nc2ccn(C)n2)cc1,109%
20,CCCCC[C@@H]1C=C(C(=O)O)[C@H](c2ccc(C#N)cc2)N1S(=O)(=O)c1ccc(C)cc1,88.2%
21,CCOc1cc(CN2CCCC(CO)(Cc3ccc(F)cc3F)C2)ccc1OC (stereo unspecified),98%
22,N#Cc1cccc(NC(=O)CN2CCCCCC2)c1,100%
23,CCN1/C(=C\c2ccc3ccccc3[n+]2CC)Sc2cc(C)ccc21,1560% [may fluoresce green] (active)

row,Compound,GFP response vs DMSO
1,Cc1cccc[n+]1CC(=O)c1ccccc1,113%
2,COc1ccc(-n2nnc3c(=O)n(CC(=O)N4CCC(Cc5ccccc5)CC4)cnc32)cc1,89.3%
3,CCc1cccc2c3c([nH]c12)C(CC)(CC(=O)O)OCC3 (stereo unspecified),83.9%
4,C/C=C/c1ccc(OCC(O)CN2CCCCCCC2)c(OC)c1 (stereo unspecified),101%
5,CC(C)Oc1ccc(CCc2n[nH]c(=S)n2Cc2ccccc2)cc1,98.5%
6,CC(C)Oc1ccc(/C=N/NC(=O)c2nnn(-c3nonc3N)c2CN(C)C2CCCCC2)cc1,99.5%
7,CCc1nc2cccnc2n1-c1ccc(C(=O)O)cc1,102%
8,COc1ccc(CN2CC[C@H]3C=CC[C@@H](C(=O)N4CCOCC4)[C@H]3C2=O)cc1OC,99.2%
9,CCn1c(SCC(=O)Nc2ccccc2F)nc2c(c1=O)SC(C)C2 (stereo unspecified),100%
10,COc1cccc(-c2nc(CS(=O)(=O)CC(=O)NCCc3ccc(OC)c(OC)c3)c(C)o2)c1,102%
11,COc1ccc(/C=C(\C#N)c2c[nH]c3ccccc23)cc1,79.6%
12,CC(C)(C)CN1C(=O)C(=O)NC[C@H]1Cc1cccc2ccccc12,101%
13,N#Cc1nc(N)nc(N(c2ccccc2)c2ccccc2)n1,113%
14,Cc1noc(C)c1CSc1nc2cc(S(=O)(=O)N3CCOCC3)ccc2o1,111%
15,CC1(C)C2CC=C(/C=N/NC(=O)C3CC3)C1C2 (stereo unspecified),91.7%
16,CC(C)C(NC(=O)C1CCC(C(C)(C)C)CC1)C(=O)NCCCN1CCCCC1 (stereo unspecified),94.8%
17,Cc1ccccc1OC(=O)Cn1c(C(F)(F)F)nc2ccccc21,84.2%
18,NC(=O)c1oc2ccccc2c1NC(=O)CS(=O)(=O)c1ccccc1,110%
19,CC1CCCCC1NC(=O)COc1ccc(C#N)cc1 (stereo unspecified),100%
20,O=C(N/C(=C\c1ccc(O)cc1)C(=O)N1CCCCC1)c1ccccc1,108%
21,Cc1cccc(NS(=O)(=O)c2ccc(C)c(C(=O)NCc3cccnc3)c2)c1,107%
22,O=S(=O)(c1ccc(Br)cc1)n1ccc2ccccc21,77.6%
